From PubChem BioAssay
Compounds with a hit are over-represented: about 1.2% of the library has one in this group of screens.
Six1-Eya2 inh: Six1/Eya2 interaction inhibition. 360,000 tested, 0.56% active. AlphaScreen GST-Six1/His-Eya2 binding, biochemical; hits give low values. AID 651725. activity change, % (test concentration not listed); in the data active = activity change below about -65%; inconclusive = mostly about -30% to -63%
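Six1/Eya2 binding was read as AlphaScreen signal after compounds were pinned into GST-Six1 plus His-tagged Eya2 (5X stock 250/500 nM) in pH 8.0 Tris/NaCl/TCEP buffer, beads added, then incubated 1 h, 37 C, dark.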
USP2a inh: inhibitors of human ubiquitin-specific protease USP2a; Potency, µM (series often up to 38.3 µM), actives largely listed as inhibitors; O75604; USP2 core, Ub-CHOP2 coupled fluorogenic reporter, 485/531; 330,000 tested, 0.01% active
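Cell-free coupled assay: 10nM USP2 core preincubated 30min RT with compound in Tris-HCl pH 8.0/CaCl2/CHAPS buffer, then 25nM Ub-CHOP2 and 25nM reporter substrate; fluorescence (Ex 485/Em 531) read after 60min RT, normalized to NEM inhibition, concentration-response curves fitted.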
CtBP-E1A inh: CtBP/E1A binding inhibition; activity change, % (concentration not given with the values); AlphaScreen GST-E1A/His-CtBP binding, 1536-well; hits give low values; AID 651724; 340,000 tested, 0.49% active; in the data active = activity change below about -65%; inconclusive = mostly about -30% to -63%
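Protein mix (5X: 125 nM each GST-E1A, His-CtBP) was incubated with pinned compound 2 h at 37 deg C in dark, in 50 mM Tris pH 8.0 buffer with 300 mM NaCl. Glutathione donor and nickel acceptor beads followed; AlphaScreen signal read after 1 h.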
L3MBTL1 block: inhibitors of human L3MBTL1 | Q9Y468 | AlphaScreen L3MBTL1–H3K9me1 peptide binding | Potency, µM (highest dose often 57.1 µM), most hits filed as inhibitors | 230,000 tested, 0.66% active | AID 485360; note: nearly all actives have a fitted effect of over 60% in size
Target sequence (Q9Y468 whole entry, looked up): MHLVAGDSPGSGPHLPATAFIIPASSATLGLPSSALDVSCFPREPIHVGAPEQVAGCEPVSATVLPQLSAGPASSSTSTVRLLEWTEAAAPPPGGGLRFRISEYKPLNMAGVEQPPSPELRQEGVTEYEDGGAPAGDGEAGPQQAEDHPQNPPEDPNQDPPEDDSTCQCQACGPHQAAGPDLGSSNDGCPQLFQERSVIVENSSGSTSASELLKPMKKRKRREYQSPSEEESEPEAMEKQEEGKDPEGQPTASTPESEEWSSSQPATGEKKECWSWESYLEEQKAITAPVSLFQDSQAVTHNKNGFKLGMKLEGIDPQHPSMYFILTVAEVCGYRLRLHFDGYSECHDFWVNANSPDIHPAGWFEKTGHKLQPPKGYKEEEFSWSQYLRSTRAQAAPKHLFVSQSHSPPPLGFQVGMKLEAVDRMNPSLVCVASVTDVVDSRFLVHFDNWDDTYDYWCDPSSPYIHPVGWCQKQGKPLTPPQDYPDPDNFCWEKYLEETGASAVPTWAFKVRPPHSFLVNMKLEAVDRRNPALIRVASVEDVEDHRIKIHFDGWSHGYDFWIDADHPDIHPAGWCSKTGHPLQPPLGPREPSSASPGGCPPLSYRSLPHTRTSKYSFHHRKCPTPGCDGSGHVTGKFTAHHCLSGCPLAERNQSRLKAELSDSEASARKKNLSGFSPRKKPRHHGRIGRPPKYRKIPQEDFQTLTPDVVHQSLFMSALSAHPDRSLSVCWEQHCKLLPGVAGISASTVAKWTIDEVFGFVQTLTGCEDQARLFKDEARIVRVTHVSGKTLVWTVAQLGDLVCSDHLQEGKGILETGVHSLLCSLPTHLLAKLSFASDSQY
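L3MBTL1 50 nM + b-AHA-H3(1-15)K9me1 75 nM, 30 min RT; compound added, 30 min RT; streptavidin donor/Ni-chelate acceptor beads 10 ug/mL each final, 30 min RT dark; AlphaScreen read.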
uPA surface inh: cell surface uPA generation inhibition; Potency, µM (series often up to 38.3 µM), hits mostly inhibitors; AID 540303; cell surface uPA generation assay, qHTS; 330,000 tested, 0.31% active; active = well fitted inhibition curve with a large enough effect; inconclusive = small, poorly fitted or top-dose-only effect; inactive = no such curve, though single readings can be large or run the other way; tested in mouse RAW 264.7 cells; note: nearly all actives have a fitted effect of over 55% in size
Eya2 phos inh: Eya2 (human) phosphatase inhibition; O00167; recombinant Eya2, OMFP fluorescence dephosphorylation (OMFP is methylfluorescein phosphate); Potency, µM (top dose mostly 76.9 µM), most hits filed as inhibitors; 330,000 tested, 0.006% active
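Eya2 protein (added as 0.2 uM solution) was preincubated with compound for 10 min at ambient temperature in 50 mM HEPES pH 7.5, 50 mM NaCl, 5 uM MgCl2, 0.05% BSA, 1 mM DTT. OMFP (added at 50 uM) then reacted 10 min; fluorescence read at 485/525 nm.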
Numbers stand for hits; 0 = inactive; ? = inconclusive; - = no result shown; [ ] = remark or other dose. Unless noted, calls come from the whole dose curve; as a rule, active = well fitted curve in the direction sought with a large enough effect; inconclusive = small, poorly fitted or top-dose-only effect, or another doubt; inactive = no such curve, though single readings can be large; an effect the other way counts as inactive or inconclusive.

SMILES	Six1-Eya2 inh	USP2a inh	CtBP-E1A inh	L3MBTL1 block	uPA surface inh	Eya2 phos inh
O=C(NCCS(=O)(=O)NCc1ccccc1Cl)c1ccccc1	0	0	0	0	0	0
COc1cc(/C=N/NC(=O)c2ccccc2)ccc1O	0	0	0	0	0	0
C/C(=N\O)C(C)(C)Nc1ccc(Cl)cc1	0	0	0	0	0	0
Cc1nn(CC(=O)OCC(=O)c2ccccc2)c(C)c1[N+](=O)[O-]	0	0	0	0	0	0
COc1ccc(NC(=O)COc2cccc3c2CCN(Cc2cccnc2)C3=O)c(OC)c1	-75.1	0	-82.2	-	0	0
COc1ccc(-c2csc(N(CCCN(C)C)C(=O)c3ccccc3C)n2)cc1	0	0	?	35µM	0	50µM
C[C@]12c3[nH]c4ccccc4c3CCN1C(=O)C(CC(=O)NCc1ccco1)C[C@@H]2C(=O)N1CCOCC1 (some centres undefined)	0	0	0	0	?	0
COc1cc(OC)c(OC)cc1/C=C1\CC(C)C/C(=C\c2cc(OC)c(OC)cc2OC)C1=O (centres undefined)	?	0	0	-	8.9µM	0
CCOC(=O)CCCCC(=O)c1[nH]c(=O)[nH]c1CSc1nc(C)cc(C)n1	0	0	0	0	0	0[15.4 µM]
CN(C)c1ncnc2c1ncn2C1OC(CO)C(O)C1O (centres undefined)	0	0	0	-	0	0
Nc1c(C(=O)Nc2ccc(Cl)c(C(=O)O)c2)sc2nc3c(cc12)CCCC3	-74	0	-78	-	?	0
CCC(=O)NC(c1cc(Cl)c2cccnc2c1O)C1CC1 (centres undefined)	-	0	-	0	13µM	0
CCCC1NC(=O)c2cccnc2-n2c1nc1ccc(Cl)cc1c2=O (centres undefined)	0	-	0	-	-	-
COc1cc(/C=N/NC(=O)c2nc(-c3ccccc3)n(-c3ccccc3)n2)ccc1O	?	0	?	0	0	0
CC[C@]12C(=O)N(C)C[C@H]([C@@H]3C(=O)N(Cc4ccccc4)C(=O)[C@@H]31)N2C(=O)c1ccccc1	0	-	0	-	0	-
CN1CCOc2cc(S(=O)(=O)NCc3ccc(S(N)(=O)=O)cc3)ccc21	0	0	0	-	0	0
CC1=C/C(=C(\c2cc(C)c(O)c(Br)c2)c2ccccc2S(=O)(=O)O)C=C(Br)C1=O	-92	0	-75	22µM	?	0
O=c1cc(-c2cccc(F)c2)[nH]c2ccccc12	0	0	0	0	?	0
O=C(N/N=C/c1ccccc1O)C1SCCCS1	-92	0	-95	0	?	0
COc1cc(OC)cc(C(=O)Oc2c(CN3CCOCC3)cc(Cl)c3cccnc23)c1	?	0	?	25µM	0	0
CCN1CCN(Cc2ccc(NC(=O)c3ccc(C)c(NC(=O)c4cncc(-c5cccs5)c4)c3)cc2C(F)(F)F)CC1	0	-	0	-	1µM	-
COc1ccc2cc(C3=CCCC3(C)C(=O)O)ccc2c1 (centres undefined)	0	-	0	-	0	-
Cc1ccc(NC(=O)/C=N/OCC(=O)NCc2ccccc2Cl)cc1	0	0	0	-	0	0
Cc1ccc(NC2CCCN(C(=O)c3ccnc(Cl)c3)C2)cc1C (centres undefined)	0	0	0	-	0	0
O=S(=O)(NCC1CN(S(=O)(=O)c2c(F)cccc2F)C1)c1ccc2c(c1)OCCO2	-	0	-	0	0	0
SMILES	Six1-Eya2 inh	USP2a inh	CtBP-E1A inh	L3MBTL1 block	uPA surface inh	Eya2 phos inh
CCOc1ccc(C=NNc2ccc(S(=O)(=O)Nc3ccccc3C(=O)O)cc2[N+](=O)[O-])cc1	?	?	?	15.8µM	0	?
O=C(N/N=C/c1ccc(O)c2ncccc12)c1cccc(Br)c1	-82	0	-92	7.9µM	0	0
Cc1cccc(-n2cnc(C(=O)NNC(=S)Nc3ccc(Cl)cc3)c2)n1	-90	0	-88	?	0	0
CC[C@]12c3[nH]c4cc(CCC(=O)N(C)C)ccc4c3CCN1C(=O)[C@@H](CC(=O)NCCC1=CCCCC1)C[C@@H]2C(=O)N1CCN(C(=O)c2ccco2)CC1	0	0	0	0	0	0
Cc1cc2nc(-c3ccc[nH]c3=O)[nH]c2cc1C	0	0	-	-	0.89µM	0
CCNc1ccc2noc3c2c1C(=O)c1ccccc1-3	-74.3	?	-71.6	?	?	?
Cc1[nH]nc2nc(SCC(=O)NCC3CCCO3)n(-c3ccc(Br)cc3)c(=N)c12 (centres undefined)	-65	0	?	0	0	0
Cc1onc(-c2ccccc2)c1C(=O)O/N=C(\N)c1ccc([N+](=O)[O-])o1	0	0	-	0	4.5µM	0
Cn1c2cc(C#N)sc2c2cnn(Cc3ccc(F)cc3)c(=O)c21	-	0	-	0	0	0
O=C(CN(Cc1ccccc1)S(=O)(=O)c1ccc2c(c1)OCCO2)N/N=C/c1cccc(Br)c1	0	0	0	0	0	0
Cc1cccc(C)c1NC(=O)COC(=O)c1cccc2c1C(=O)c1ccccc1C2=O	0	0	0	0	0	0
O=C(NCCCN1CCOCC1)c1ccc2c(c1)N(Cc1c(F)cccc1Cl)C(=O)c1ccccc1S2	0	0	-	-	4.5µM	0
O=C(N/N=C/c1cccc(Oc2ccccc2)c1)c1cccc(Br)c1	0	0	0	0	0	0
FC(F)(F)c1ccc(N/N=C/c2cccnc2)nc1	0	0	0	-	0	0
C=CCOc1cccc(C2c3c(oc4ccc(F)cc4c3=O)C(=O)N2CCCN2CCOCC2)c1 (centres undefined)	0	0	0	-	0	0
COc1ccc(OC)c(S(=O)(=O)N2CCC(C(=O)NC3CCCCC3)CC2)c1	0	0	0	-	0	0
O=C(Nc1ccc(Cl)cc1)P(=O)(O)c1ccccc1	0	-	0	-	0	-
O=C(Cn1cnc([N+](=O)[O-])n1)N/N=C/c1cccc2ccccc12	0	0	0	0	0	0
CCOC(=O)c1sc2nc(C)nc(SCC(=O)N(CC)C3CCS(=O)(=O)C3)c2c1C (centres undefined)	0	0	0	0	0	0
CCN1CCN(Cc2ccc(NC(=O)c3ccc(C)c(NC(=O)c4cc(-c5ccc(Br)cc5)n[nH]4)c3)cc2C(F)(F)F)CC1	0	0	0	-	12.6µM	0
O=[N+]([O-])c1cc(Cl)c(O)c2ncccc12	-80	0	-91	-	0	0
O=C1c2ccccc2-c2onc3ccc(NCc4ccco4)c1c23	-84.9	?	-93.0	0	0	?
CC(C)CC(N)c1csc(Nc2ccc(C(=O)NCCCO)cn2)n1 (centres undefined)	-70.1	-	-77.9	-	-	-
COc1ccc([C@H]2CC(=O)C=C(c3cc(C)ccc3OC)C2)cc1	0	0	0	0	10µM	0
O=C(NCc1ccccn1)c1cc(S(=O)(=O)N2CCCCC2)ccc1Cl	0	0	0	0	0	0
